Assay results: ChEMBL document CHEMBL1961873, “Compounds: GSK PKIS; Assays: Nanosyn kinase panel” (2012)

Legend:
[1] = target: High affinity nerve growth factor receptor (Homo sapiens) (UniProt P04629); settings: at 1 µM;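 further: each value is the mean percent inhibition of TRKA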
[2] = target: BDNF/NT-3 growth factors receptor (Homo sapiens) (UniProt Q16620); settings: at 0.1 µM
[3] = target: BDNF/NT-3 growth factors receptor (Homo sapiens) (UniProt Q16620); settings: at 1 µM
[4] = target: NT-3 growth factor receptor (Homo sapiens) (UniProt Q16288); settings: at 0.1 µM
[5] = target: NT-3 growth factor receptor (Homo sapiens) (UniProt Q16288); settings: at 1 µM
[6] = target: T1, Tyrosine-protein kinase TXK (Homo sapiens) (UniProt P42681); settings: at 0.1 µM
T1 sequence (whole entry): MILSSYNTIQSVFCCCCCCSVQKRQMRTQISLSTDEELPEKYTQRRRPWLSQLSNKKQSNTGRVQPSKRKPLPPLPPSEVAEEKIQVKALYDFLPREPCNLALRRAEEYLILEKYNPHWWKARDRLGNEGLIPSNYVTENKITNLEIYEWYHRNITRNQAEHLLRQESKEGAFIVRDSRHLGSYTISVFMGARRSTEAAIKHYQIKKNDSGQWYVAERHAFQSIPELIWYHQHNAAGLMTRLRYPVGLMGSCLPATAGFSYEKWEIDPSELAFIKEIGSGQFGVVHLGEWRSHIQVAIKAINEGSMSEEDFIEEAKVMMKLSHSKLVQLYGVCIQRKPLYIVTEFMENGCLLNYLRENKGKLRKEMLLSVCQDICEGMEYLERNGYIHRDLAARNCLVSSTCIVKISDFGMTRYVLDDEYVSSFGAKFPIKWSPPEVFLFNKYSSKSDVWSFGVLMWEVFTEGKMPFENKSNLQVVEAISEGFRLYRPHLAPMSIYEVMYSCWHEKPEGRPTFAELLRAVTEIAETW

[7] = target: T1, Tyrosine-protein kinase TXK (Homo sapiens); settings: at 1 µM
[8] = target: Non-receptor tyrosine-protein kinase TYK2 (Homo sapiens) (UniProt P29597); settings: at 0.1 µM;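 further: each value is a mean of the inhibition readings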
[9] = target: T2, Dual specificity protein kinase TTK (Homo sapiens) (UniProt P33981); settings: at 1 µM;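 further: reported figures are mean TTK inhibition at 1 µM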
T2 sequence (whole entry): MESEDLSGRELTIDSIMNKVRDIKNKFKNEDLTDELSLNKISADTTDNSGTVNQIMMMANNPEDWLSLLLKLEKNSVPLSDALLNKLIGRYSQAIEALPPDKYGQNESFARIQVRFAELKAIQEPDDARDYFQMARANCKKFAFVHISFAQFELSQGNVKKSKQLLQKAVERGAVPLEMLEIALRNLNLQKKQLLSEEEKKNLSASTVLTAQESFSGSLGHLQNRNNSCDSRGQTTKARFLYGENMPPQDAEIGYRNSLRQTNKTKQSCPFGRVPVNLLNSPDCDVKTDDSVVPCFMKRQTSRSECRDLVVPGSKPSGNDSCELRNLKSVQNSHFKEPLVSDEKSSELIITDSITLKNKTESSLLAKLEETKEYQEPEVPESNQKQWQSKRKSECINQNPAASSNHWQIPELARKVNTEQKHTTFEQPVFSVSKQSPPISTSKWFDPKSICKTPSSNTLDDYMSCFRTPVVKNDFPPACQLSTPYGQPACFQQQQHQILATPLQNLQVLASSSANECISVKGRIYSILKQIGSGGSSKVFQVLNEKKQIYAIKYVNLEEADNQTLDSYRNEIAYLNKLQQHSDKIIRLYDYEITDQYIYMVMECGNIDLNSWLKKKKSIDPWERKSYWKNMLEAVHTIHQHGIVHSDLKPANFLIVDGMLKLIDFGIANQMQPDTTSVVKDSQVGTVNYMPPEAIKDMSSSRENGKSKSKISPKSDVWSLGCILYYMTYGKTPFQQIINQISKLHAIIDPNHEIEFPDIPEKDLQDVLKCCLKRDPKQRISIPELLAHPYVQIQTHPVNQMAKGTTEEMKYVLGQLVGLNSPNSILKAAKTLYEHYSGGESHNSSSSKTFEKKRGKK

[10] = target: T3, Aurora kinase A (Homo sapiens) (UniProt O14965); settings: at 0.1 µM
T3 sequence (whole entry): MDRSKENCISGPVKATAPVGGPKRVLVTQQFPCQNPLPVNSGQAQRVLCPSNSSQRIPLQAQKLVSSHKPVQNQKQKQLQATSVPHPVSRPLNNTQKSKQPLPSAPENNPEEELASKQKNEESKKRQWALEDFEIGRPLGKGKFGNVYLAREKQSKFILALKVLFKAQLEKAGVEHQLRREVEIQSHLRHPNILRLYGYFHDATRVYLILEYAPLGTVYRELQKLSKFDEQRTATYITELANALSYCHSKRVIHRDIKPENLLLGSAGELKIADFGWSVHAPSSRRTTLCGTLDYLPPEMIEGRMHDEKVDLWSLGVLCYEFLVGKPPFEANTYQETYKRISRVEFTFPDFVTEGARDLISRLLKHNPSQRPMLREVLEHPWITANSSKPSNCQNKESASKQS

[11] = target: T3, Aurora kinase A (Homo sapiens); settings: at 1 µM
[12] = target: Aurora kinase B (Homo sapiens) (UniProt Q96GD4); settings: at 0.1 µM
[13] = target: Aurora kinase B (Homo sapiens) (UniProt Q96GD4); settings: at 1 µM
[14] = target: T4, Aurora kinase C (Homo sapiens) (UniProt Q9UQB9); settings: at 0.1 µM
T4 sequence (whole entry): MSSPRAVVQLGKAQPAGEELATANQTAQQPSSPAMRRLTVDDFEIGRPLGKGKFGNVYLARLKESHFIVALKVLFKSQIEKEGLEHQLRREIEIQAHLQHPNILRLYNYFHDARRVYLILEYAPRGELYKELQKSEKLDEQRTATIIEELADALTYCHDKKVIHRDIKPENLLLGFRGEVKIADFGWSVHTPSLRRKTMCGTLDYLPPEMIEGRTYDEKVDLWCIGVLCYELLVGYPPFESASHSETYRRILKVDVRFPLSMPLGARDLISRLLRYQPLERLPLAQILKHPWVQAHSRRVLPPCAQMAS

[15] = target: T4, Aurora kinase C (Homo sapiens); settings: at 1 µM
[16] = target: Serine/threonine-protein kinase 10 (Homo sapiens) (UniProt O94804); settings: at 0.1 µM
[17] = target: Serine/threonine-protein kinase 10 (Homo sapiens) (UniProt O94804); settings: at 1 µM
[18] = target: T5, Mitogen-activated protein kinase kinase kinase kinase 2 (Homo sapiens) (UniProt Q12851); settings: at 0.1 µM
T5 sequence (whole entry): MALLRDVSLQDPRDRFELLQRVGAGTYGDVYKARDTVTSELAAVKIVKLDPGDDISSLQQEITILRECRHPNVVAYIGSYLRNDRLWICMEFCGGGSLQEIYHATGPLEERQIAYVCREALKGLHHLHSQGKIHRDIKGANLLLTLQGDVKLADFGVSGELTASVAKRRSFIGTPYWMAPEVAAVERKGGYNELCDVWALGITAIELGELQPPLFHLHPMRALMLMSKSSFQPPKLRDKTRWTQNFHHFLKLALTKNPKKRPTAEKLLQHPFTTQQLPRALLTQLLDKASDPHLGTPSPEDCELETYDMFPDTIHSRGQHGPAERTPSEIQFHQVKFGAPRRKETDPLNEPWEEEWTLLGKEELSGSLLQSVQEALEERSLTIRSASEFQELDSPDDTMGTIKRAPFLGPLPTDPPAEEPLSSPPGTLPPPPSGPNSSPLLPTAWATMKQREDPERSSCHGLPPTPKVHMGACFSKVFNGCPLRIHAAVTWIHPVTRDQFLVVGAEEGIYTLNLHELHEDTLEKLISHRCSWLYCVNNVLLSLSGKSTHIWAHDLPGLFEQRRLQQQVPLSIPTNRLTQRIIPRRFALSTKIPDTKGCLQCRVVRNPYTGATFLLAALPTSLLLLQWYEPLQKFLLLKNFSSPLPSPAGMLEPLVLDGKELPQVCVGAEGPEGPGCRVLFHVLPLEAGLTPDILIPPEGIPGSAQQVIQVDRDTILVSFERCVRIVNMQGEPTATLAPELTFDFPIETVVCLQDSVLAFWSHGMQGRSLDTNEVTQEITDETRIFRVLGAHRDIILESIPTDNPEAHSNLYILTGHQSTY

[19] = target: T5, Mitogen-activated protein kinase kinase kinase kinase 2 (Homo sapiens); settings: at 1 µM
[20] = target: Mitogen-activated protein kinase kinase kinase kinase 4 (Homo sapiens) (UniProt O95819); settings: at 0.1 µM
Mitogen-activated protein kinase kinase kinase kinase 4 (Homo sapiens), sequence (O95819 2-1239 limits assumed): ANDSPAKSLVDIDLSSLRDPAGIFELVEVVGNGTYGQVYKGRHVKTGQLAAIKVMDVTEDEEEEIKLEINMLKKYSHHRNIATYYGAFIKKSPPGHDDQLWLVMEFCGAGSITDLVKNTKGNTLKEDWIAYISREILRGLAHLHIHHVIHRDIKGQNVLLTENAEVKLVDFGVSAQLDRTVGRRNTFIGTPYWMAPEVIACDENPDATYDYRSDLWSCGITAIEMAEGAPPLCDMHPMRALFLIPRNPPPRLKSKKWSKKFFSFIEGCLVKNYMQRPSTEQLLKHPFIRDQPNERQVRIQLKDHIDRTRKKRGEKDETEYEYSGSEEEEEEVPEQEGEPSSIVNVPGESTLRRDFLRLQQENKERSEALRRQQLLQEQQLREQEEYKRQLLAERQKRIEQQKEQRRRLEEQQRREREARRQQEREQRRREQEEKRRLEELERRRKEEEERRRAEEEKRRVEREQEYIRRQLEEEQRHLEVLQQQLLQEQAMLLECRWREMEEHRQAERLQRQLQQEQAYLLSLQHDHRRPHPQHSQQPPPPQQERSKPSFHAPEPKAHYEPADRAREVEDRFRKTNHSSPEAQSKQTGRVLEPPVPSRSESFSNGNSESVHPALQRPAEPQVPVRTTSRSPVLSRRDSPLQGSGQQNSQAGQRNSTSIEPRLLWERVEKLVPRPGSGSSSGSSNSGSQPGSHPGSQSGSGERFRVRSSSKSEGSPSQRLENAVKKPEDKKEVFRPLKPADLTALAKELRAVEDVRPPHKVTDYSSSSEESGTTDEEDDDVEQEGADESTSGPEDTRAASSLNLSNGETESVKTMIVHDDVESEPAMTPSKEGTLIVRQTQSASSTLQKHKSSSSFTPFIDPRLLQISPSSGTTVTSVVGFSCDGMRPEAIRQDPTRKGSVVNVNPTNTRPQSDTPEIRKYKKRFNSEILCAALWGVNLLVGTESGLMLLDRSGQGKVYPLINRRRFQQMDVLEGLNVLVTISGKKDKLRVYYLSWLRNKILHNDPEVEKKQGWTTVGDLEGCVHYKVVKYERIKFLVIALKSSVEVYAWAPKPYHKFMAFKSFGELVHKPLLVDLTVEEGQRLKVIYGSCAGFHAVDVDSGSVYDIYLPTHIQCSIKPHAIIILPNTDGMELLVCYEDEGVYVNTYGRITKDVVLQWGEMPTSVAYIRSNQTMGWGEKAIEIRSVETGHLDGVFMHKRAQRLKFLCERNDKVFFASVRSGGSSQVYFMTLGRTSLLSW

High affinity nerve growth factor receptor (Homo sapiens), sequence (P04629 33-796 limits assumed): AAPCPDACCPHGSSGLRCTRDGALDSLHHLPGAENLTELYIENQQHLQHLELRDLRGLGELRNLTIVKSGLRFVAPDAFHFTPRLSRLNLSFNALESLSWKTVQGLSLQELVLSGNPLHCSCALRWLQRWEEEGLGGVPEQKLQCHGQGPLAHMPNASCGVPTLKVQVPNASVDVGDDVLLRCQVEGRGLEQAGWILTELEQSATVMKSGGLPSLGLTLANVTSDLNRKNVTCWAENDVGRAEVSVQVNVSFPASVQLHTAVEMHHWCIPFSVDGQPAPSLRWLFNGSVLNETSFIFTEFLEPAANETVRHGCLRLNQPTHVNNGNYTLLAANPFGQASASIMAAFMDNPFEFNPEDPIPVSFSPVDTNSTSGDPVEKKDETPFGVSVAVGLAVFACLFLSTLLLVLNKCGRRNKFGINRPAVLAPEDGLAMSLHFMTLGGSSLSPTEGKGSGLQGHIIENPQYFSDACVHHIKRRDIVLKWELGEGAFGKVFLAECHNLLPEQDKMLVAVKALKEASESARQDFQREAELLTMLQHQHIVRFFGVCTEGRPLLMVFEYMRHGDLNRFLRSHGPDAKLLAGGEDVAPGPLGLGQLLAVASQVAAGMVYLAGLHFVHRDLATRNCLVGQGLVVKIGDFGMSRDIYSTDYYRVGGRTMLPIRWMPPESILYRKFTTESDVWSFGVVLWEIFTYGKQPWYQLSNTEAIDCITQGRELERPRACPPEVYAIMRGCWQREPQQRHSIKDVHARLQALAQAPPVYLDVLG
BDNF/NT-3 growth factors receptor (Homo sapiens), sequence (Q16620 32-822 limits assumed): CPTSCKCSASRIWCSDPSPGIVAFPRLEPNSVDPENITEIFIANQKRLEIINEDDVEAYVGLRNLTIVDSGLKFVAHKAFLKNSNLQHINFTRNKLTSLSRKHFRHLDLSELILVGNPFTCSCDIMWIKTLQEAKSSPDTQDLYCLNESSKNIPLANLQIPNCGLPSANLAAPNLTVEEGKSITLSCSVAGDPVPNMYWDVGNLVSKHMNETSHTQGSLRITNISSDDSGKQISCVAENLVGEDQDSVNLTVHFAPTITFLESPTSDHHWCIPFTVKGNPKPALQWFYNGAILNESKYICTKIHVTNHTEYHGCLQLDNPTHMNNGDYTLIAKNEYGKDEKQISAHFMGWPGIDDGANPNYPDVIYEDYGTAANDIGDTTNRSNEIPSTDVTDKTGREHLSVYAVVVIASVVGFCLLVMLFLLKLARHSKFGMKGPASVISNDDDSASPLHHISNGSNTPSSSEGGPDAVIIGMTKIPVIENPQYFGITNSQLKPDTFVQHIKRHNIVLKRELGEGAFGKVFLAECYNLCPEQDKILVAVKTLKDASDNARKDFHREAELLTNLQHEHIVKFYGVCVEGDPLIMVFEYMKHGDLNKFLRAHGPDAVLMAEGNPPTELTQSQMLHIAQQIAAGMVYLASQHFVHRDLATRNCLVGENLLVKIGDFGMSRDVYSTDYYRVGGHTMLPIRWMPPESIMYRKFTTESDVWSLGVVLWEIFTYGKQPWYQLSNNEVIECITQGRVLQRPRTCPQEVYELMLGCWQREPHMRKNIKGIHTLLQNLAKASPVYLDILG
Non-receptor tyrosine-protein kinase TYK2 (Homo sapiens), sequence (P29597 whole entry): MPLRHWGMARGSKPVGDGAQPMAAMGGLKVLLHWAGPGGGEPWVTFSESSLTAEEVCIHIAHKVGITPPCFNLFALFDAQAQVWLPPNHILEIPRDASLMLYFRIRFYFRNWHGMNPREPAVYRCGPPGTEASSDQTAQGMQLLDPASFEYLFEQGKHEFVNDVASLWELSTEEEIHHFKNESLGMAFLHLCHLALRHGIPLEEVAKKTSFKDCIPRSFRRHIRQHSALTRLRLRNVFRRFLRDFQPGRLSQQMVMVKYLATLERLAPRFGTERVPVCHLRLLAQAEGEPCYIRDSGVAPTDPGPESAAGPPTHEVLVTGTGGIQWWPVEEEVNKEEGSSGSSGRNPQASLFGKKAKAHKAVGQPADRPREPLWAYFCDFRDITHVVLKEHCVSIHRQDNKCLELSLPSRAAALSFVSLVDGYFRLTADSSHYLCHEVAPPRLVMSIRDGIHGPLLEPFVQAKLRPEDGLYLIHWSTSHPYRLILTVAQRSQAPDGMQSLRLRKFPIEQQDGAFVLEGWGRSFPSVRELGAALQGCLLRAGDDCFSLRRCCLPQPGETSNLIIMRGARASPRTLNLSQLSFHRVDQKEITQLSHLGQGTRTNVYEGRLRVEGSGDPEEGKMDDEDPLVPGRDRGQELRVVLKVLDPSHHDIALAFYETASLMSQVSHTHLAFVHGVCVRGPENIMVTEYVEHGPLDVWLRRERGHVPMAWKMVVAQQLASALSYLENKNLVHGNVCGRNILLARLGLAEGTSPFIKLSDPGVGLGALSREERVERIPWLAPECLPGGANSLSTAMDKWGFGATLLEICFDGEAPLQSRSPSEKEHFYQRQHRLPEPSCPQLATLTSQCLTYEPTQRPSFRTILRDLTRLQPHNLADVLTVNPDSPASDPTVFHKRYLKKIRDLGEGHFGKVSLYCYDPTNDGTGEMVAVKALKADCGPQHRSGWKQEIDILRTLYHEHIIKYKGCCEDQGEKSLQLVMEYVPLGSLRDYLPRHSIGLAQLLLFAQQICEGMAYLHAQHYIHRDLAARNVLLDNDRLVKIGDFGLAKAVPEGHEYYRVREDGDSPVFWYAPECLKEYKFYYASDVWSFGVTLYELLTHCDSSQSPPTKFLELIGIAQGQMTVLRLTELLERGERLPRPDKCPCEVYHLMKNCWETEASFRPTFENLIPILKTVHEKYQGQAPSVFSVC
Aurora kinase B (Homo sapiens), sequence (Q96GD4 whole entry): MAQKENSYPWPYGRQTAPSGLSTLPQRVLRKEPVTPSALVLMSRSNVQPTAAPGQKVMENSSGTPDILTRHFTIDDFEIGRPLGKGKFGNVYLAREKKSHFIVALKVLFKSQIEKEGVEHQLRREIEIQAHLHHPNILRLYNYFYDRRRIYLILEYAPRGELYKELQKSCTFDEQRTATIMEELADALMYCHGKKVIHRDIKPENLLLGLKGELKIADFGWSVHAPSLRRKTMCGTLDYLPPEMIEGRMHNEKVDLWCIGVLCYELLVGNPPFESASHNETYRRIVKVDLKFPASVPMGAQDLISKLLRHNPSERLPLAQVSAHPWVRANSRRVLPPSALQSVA

How did the inhibition [1] turn out when `CN1CCN(C(=O)c2ccc(NC(=O)Nc3ccc(N(C)c4ccnc(Nc5ccc(CS(C)(=O)=O)cc5)n4)cc3)cc2)CC1` was run?
Its inhibition is 51%.

What about the inhibition [2] of the same compound?
The inhibition was 5.61%.

And the inhibition [3]?
Its inhibition is 31.5%.

What about the inhibition [4] of the same compound?
Its inhibition is 9.24%.

What about the inhibition [5] of the same compound?
Its inhibition is 36.9%.

What about the inhibition [6] of the same compound?
Its inhibition is 33.8%.

What about the inhibition [7] of the same compound?
The inhibition was 70.1%.

And the inhibition [8]?
Its inhibition is -4.74%.

And the inhibition [9]?
Its inhibition is 8.24%.

What about the inhibition [10] of the same compound?
The inhibition was 84.3%.

And the inhibition [11]?
The inhibition was 85.9%.

And the inhibition [12]?
The inhibition was 68.5%.

What about the inhibition [13] of the same compound?
Its inhibition is 72.8%.

What about the inhibition [14] of the same compound?
The inhibition was 88.4%.

What about the inhibition [15] of the same compound?
The inhibition was 95.3%.

And the inhibition [16]?
Its inhibition is 26.3%.

And the inhibition [17]?
Its inhibition is 67.7%.

And the inhibition [18]?
Its inhibition is 4.67%.

What about the inhibition [19] of the same compound?
The inhibition was 32.7%.

And the inhibition [20]?
The inhibition was 13%.

What does the source list for `CC(C)c1ccc(Nc2nccc(-c3cnn4ncccc34)n2)cc1`?
inhibition [1]: 7.94%; inhibition [2]: 2.01%; inhibition [3]: 6.18%; inhibition [4]: 3.36%; inhibition [5]: 9.1%; inhibition [6]: 1.69%; inhibition [7]: 3.04%; inhibition [8]: -0.82%; inhibition [9]: 22.2%; inhibition [10]: 6.2%; inhibition [11]: 65.8%; inhibition [12]: 7.65%; inhibition [13]: 43.1%; inhibition [14]: 5.11%; inhibition [15]: 74.6%; inhibition [16]: 3.13%; inhibition [17]: 8.29%; inhibition [18]: 1.97%; inhibition [19]: 23.4%; inhibition [20]: 4.8%

Which inhibition [1] does the source give for `[O-][S+]1CCN(Cc2ccc(-c3ccc4ncnc(Nc5ccc(OCc6ccccc6)c(Cl)c5)c4c3)o2)CC1` here?
The inhibition was 3.75%.

And the inhibition [2]?
Its inhibition is 1.6%.

What about the inhibition [3] of the same compound?
Its inhibition is 2.14%.

What about the inhibition [4] of the same compound?
Its inhibition is 0.66%.

And the inhibition [5]?
Its inhibition is 0.36%.

And the inhibition [6]?
The inhibition was 0.16%.

What about the inhibition [7] of the same compound?
The inhibition was 2.65%.

And the inhibition [8]?
The inhibition was -1.17%.

What about the inhibition [9] of the same compound?
The inhibition was 8.12%.

What about the inhibition [10] of the same compound?
Its inhibition is 1.75%.

And the inhibition [11]?
The inhibition was 2.75%.

What about the inhibition [12] of the same compound?
Its inhibition is 3.28%.

What about the inhibition [13] of the same compound?
The inhibition was 5.05%.

And the inhibition [14]?
Its inhibition is -0.09%.

What about the inhibition [15] of the same compound?
The inhibition was 1.6%.

And the inhibition [16]?
Its inhibition is 3.93%.

And the inhibition [17]?
The inhibition was 12.3%.

And the inhibition [18]?
Its inhibition is -0.35%.

What about the inhibition [19] of the same compound?
The inhibition was 1.53%.

What about the inhibition [20] of the same compound?
The inhibition was 0.26%.

How did the inhibition [1] turn out when `Nc1nccc(-c2c(-c3ccc(F)cc3)nn3cc(C(F)(F)F)ccc23)n1` was run?
The inhibition was -4.55%.

And the inhibition [2]?
The inhibition was 0.39%.

And the inhibition [3]?
Its inhibition is 0.48%.

What about the inhibition [4] of the same compound?
The inhibition was 0.11%.

And the inhibition [5]?
Its inhibition is 1.1%.

And the inhibition [6]?
The inhibition was 0.11%.

What about the inhibition [7] of the same compound?
The inhibition was 6.52%.

And the inhibition [8]?
Its inhibition is -4.56%.

And the inhibition [9]?
The inhibition was 4.23%.

And the inhibition [10]?
The inhibition was 0.97%.

And the inhibition [11]?
The inhibition was 1.39%.

And the inhibition [12]?
Its inhibition is 1.38%.

What about the inhibition [13] of the same compound?
Its inhibition is 0.7%.

What about the inhibition [14] of the same compound?
The inhibition was 1.04%.

And the inhibition [15]?
The inhibition was 0.73%.

And the inhibition [16]?
Its inhibition is -0.92%.

What about the inhibition [17] of the same compound?
The inhibition was 3.24%.

What about the inhibition [18] of the same compound?
The inhibition was 2.23%.

What about the inhibition [19] of the same compound?
The inhibition was 1.52%.

And the inhibition [20]?
Its inhibition is -0.02%.

How did the inhibition [1] turn out when `O=C(Nc1ccc(Oc2ccc3[nH]c(NC(=O)c4ccco4)nc3c2)cc1)Nc1cc(C(F)(F)F)ccc1F` was run?
Its inhibition is 85.5%.

And the inhibition [2]?
Its inhibition is 27.8%.

What about the inhibition [3] of the same compound?
Its inhibition is 73.9%.

And the inhibition [4]?
Its inhibition is 30.8%.

And the inhibition [5]?
The inhibition was 89.6%.

What about the inhibition [6] of the same compound?
The inhibition was -1.98%.

What about the inhibition [7] of the same compound?
Its inhibition is -1.15%.

And the inhibition [8]?
The inhibition was 1.41%.

And the inhibition [9]?
Its inhibition is 13.6%.

What about the inhibition [10] of the same compound?
Its inhibition is -1.76%.

What about the inhibition [11] of the same compound?
The inhibition was 15.1%.

And the inhibition [12]?
Its inhibition is 5.43%.

And the inhibition [13]?
Its inhibition is 38.8%.

What about the inhibition [14] of the same compound?
The inhibition was 8.04%.

And the inhibition [15]?
The inhibition was 82.4%.

And the inhibition [16]?
The inhibition was 35.6%.

What about the inhibition [17] of the same compound?
Its inhibition is 76.7%.

What about the inhibition [18] of the same compound?
Its inhibition is 2.98%.

What about the inhibition [19] of the same compound?
Its inhibition is 28.9%.

And the inhibition [20]?
Its inhibition is 0.47%.
